Laboratory results: PubChem BioAssay (NCATS)
“And” between values parts separate entries of the source, which are not always exact repeats. Equal entries are not always repeated. Records with an inconclusive call do not appear. The source made the active and inactive calls. Unless noted, calls come from the whole dose curve; as a rule, active = well fitted curve in the direction sought with a large enough effect; inconclusive = small, poorly fitted or top-dose-only effect, or another doubt; inactive = no such curve, though single readings can be large; an effect the other way counts as inactive or inconclusive.

Experiments:
[1] = Cell Viability - HepG2 (AID 433; calls by dose curve;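 note: potency is the fitted concentration of half-maximal effect; cells exposed to compound for 40 hours; potency for ATP loss meaning cytotoxicity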); details: qHTS
Summary of the method: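 HepG2 hepatocellular carcinoma cells (1500/well) were treated with compounds for 40 h at 37 °C in complete medium; intracellular ATP was read by CellTiter-Glo luminescence. Data were normalized to DMSO and 100 uM tamoxifen, and AC50 came from Hill fits.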

[2] = Cell Viability - NIH 3T3 (AID 541); details: NIH 3T3 cell viability, qHTS; activity change, negative = cytotoxicity: at 92.2 µM (top of the series);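 note: cells exposed to compound for 40 hours; plate controls were DMSO alone for no effect and tamoxifen positive control for full effect; nearly all actives have a fitted effect of over 25% in size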
Summary of the method: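 Cells seeded at 1000/well, rested 5 hr at 37 °C, then dosed and incubated 40 hr at 37 °C. CellTiter-Glo added, 20 min room temperature, luminescence read. AC50 by Hill fit.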

[3] = Cell Viability - H-4-II-E (AID 543); details: H-4-II-E rat hepatoma viability; series mostly up to 92.2 µM;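 note: cells exposed to compound for 40 hours; % is set by controls: 0 for no effect and ±100 for the full control effect; nearly all actives have a fitted effect of over 35% in size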
Summary of the method: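 Cells seeded at 1500 per well and rested 5 hr; compounds added; 40 hr incubation at 37 °C; CellTiter-Glo added, 20 min at room temperature; luminescence read. Hill-equation fits gave AC50.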

[4] = Cell Viability - SH-SY5Y (AID 544); details: SH-SY5Y neuroblastoma cell viability; viability change, negative = cytotoxic: at 92.2 µM (top of the series);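 note: cells exposed to compound for 40 hours; 0% = DMSO alone and -100% = 100 µM tamoxifen; nearly all actives have a fitted effect of over 55% in size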
Summary of the method: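 Cells were plated at 1500 per well and allowed 5 hr at 37 °C. Compounds were added across a concentration range and incubated 40 hr at 37 °C. CellTiter-Glo was added for 20 min at room temperature before luminescence reading.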

[5] = Cell Viability - LYMP2-001 (AID 921); details: LYMP2-001 lymphoblastoid cell viability; series mostly up to 92.2 µM;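 note: 0% = DMSO only and full inhibition = tetraoctylammonium bromide control wells; nearly all actives have a fitted effect of over 70% in size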
Summary of the method: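 Human lymphoblastoid cells (Coriell), 2500 per well, were preincubated 5 hr at 37 C, then exposed to compounds in complete medium for 24 hr at 37 C. Cellular ATP was read by CellTiter-Glo luminescence; AC50 from Hill fits of concentration-response data.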

[6] = Cell Viability - LYMP2-003 (AID 965); details: LYMP2-003 lymphoblastoid cell viability; series mostly up to 92.2 µM;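 note: cells exposed to compounds for 24 h before reading; 0% = DMSO only and full effect = 92 µM tetraoctylammonium bromide; nearly all actives have a fitted effect of over 50% in size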
Summary of the method: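 Human lymphoblastoid cells (2500/well) were pre-incubated 5 hr at 37 C, then exposed to compounds over a concentration range for 24 hr at 37 C. Intracellular ATP was read by CellTiter-Glo luminescence; AC50 came from Hill-equation fits.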

[7] = Cell Viability - LYMP2-015 (AID 971); details: LYMP2-015 lymphoblastoid cell viability; series mostly up to 92.2 µM;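 note: 0% = DMSO only and full effect = 92 µM tetraoctylammonium bromide; nearly all actives have a fitted effect of over 55% in size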
Summary of the method: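 Cells are seeded at 2500 per well and incubated 5 hr at 37 C. Compounds are added across a concentration series for 24 hr at 37 C. CellTiter-Glo is added, and luminescence is read after 30 min at room temperature.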

[8] = Cell Viability - LYMP2-017 (AID 972); details: LYMP2-017 lymphoblastoid cell viability; series mostly up to 92.2 µM; note: % is set by controls: 0 for no effect and ±100 for the full control effect; nearly all actives have a fitted effect of over 55% in size
Summary of the method: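 Cytotoxicity is scored as a concentration-dependent drop in cellular ATP in a human lymphoblastoid line after 24 hr treatment at 37 C. Values are AC50s from Hill-equation modelling.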

[9] = Cell Viability - LYMP2-021 (AID 974); details: LYMP2-021 lymphoblastoid cells viability; series mostly up to 92.2 µM;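 note: compound exposure lasts 24 hours at 37 °C; % is set by controls: 0 for no effect and ±100 for the full control effect; nearly all actives have a fitted effect of over 55% in size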
Summary of the method: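 Loss of cellular ATP, measured with a luciferase-based CellTiter-Glo readout, serves as the toxicity signal in human lymphoblastoid cells treated for 24 hours at 37 C. Potency is reported as AC50 from a standard Hill model.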

[10] = Cell Viability - LYMP2-006 (AID 978); details: LYMP2-006 lymphoblastoid cell viability, qHTS; series mostly up to 92.2 µM; note: % is set by controls: 0 for no effect and ±100 for the full control effect; nearly all actives have a fitted effect of over 60% in size
Summary of the method: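 Human lymphoblastoid cells, 2500 per well, were preincubated 5 hr at 37 C, then exposed to compounds for 24 hr at 37 C in complete medium. Viability was read as intracellular ATP by CellTiter-Glo luminescence; AC50 from Hill-equation fits of qHTS concentration-response data.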

[11] = Cell Viability - LYMP2-010 (AID 981); details: LYMP2-010 lymphoblastoid cell viability, qHTS; series mostly up to 92.2 µM
Summary of the method: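 Steps: seed 2500 LYMP2-010 cells per well; incubate 5 hr at 37 C; add compound; incubate 24 hr at 37 C; add CellTiter-Glo, wait 30 min at room temperature; read luminescence. Concentration-response fitted to Hill equation for AC50.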

[12] = Cell Viability - LYMP2-012 (AID 982); details: LYMP2-012 lymphoblastoid cell viability qHTS; series mostly up to 92.2 µM
[13] = Cell Viability - LYMP2-016 (AID 984); details: LYMP2-016 lymphoblastoid cell viability, qHTS; series mostly up to 92.2 µM
Summary of the method: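 Human lymphoblastoid cells (LYMP2-016), 2500/well in complete medium, preincubated 5 hr at 37 C, then compound-treated 24 hr at 37 C. Intracellular ATP read by CellTiter-Glo luminescence after 30 min at room temperature; AC50 from Hill-equation concentration-response fits.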

[14] = Cell Viability - LYMP1-002 - Assay at 40 hr (AID 994); details: LYMP1-002 lymphoblastoid cell viability; series mostly up to 92.2 µM;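 note: 0% = DMSO only and full inhibition = 92 µM tetraoctylammonium bromide; nearly all actives have a fitted effect of over 60% in size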
Summary of the method: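 Cells are plated at 2500 per well and rested 5 hr at 37 C. Compounds are added and incubated 40 hr at 37 C. CellTiter-Glo reagent is added for 30 min at room temperature before luminescence is read.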

[15] = qHTS assay for small molecule agonists of the antioxidant response element (ARE) signaling pathway measured by Nrf2-dependant transcriptional activity (AID 720636; active = well fitted curve in the direction sought with a large enough effect in the repeat runs; an effect the other way counts as inactive or inconclusive;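 note: HepG2 cells with an ARE-driven luciferase reporter; % of control where 0% means no effect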); details: ARE-luc HepG2, Nrf2 luciferase reporter, 16 h; series mostly up to 92.4 µM
Summary of the method: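 Reporter gene assay, HepG2 ARE-luc: 16 hr compound, 37 C, 5% CO2; read-out luciferase luminescence.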

[16] = qHTS assay for small molecule activators of the human pregnane X receptor (PXR) signaling pathway (AID 720659; call rule not given here; note: 0% is about no effect); details: DPX-2 HepG2 CYP3A4-luciferase, 24 h; series mostly up to 92.3 µM
[17] = Cell Viability - LYMP1-003 - Assay at 40 hr (AID 964); details: LYMP1-003 lymphoblastoid viability; series mostly up to 92.2 µM; note: % is set by controls: 0 for no effect and ±100 for the full control effect; nearly all actives have a fitted effect of over 60% in size
Summary of the method: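 Luminescent ATP signal (CellTiter-Glo) served as the viability read-out after 40 hr compound treatment of human lymphoblastoid LYMP1-003 cells at 37 C. Decreases in ATP were fitted with the Hill equation to give AC50.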

[18] = Cell Viability - LYMP2-020 (AID 986); details: series mostly up to 92.2 µM
Summary of the method: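 Seed 2500 cells per well and incubate 5 hr at 37 C. Add compounds at a concentration series and incubate 24 hr at 37 C. Add CellTiter-Glo, wait 30 min at RT, read luminescence, and fit a Hill curve for AC50.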

[19] = target: Retinoic acid receptor RXR-alpha (Homo sapiens) (UniProt P19793); test: qHTS assay for small molecule agonists of retinoid X receptor alpha signaling (AID 588544; calls by dose curve;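 note: 0% = DMSO basal wells and 100% = reference agonist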); details: HEK293T RXRa-UAS-bla, beta-lactamase reporter, 18 h; series mostly up to 76.7 µM
Chain of Retinoic acid receptor RXR-alpha (Homo sapiens) (P19793 whole entry, looked up): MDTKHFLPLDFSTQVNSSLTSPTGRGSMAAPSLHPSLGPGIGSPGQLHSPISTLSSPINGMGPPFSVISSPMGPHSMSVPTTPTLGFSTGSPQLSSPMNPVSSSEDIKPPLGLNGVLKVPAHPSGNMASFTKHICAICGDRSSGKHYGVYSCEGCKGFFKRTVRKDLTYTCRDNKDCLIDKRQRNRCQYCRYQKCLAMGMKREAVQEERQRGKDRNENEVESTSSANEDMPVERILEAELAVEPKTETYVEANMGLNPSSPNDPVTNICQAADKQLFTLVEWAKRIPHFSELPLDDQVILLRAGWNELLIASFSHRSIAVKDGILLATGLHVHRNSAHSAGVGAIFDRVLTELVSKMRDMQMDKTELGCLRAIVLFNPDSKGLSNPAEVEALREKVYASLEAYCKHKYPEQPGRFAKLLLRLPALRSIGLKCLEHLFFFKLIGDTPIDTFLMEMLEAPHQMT

[20] = target: Retinoic acid receptor RXR-alpha (Homo sapiens) (UniProt P19793); test: qHTS assay for small molecule antagonists of retinoid X receptor alpha signaling (AID 588546; active = well fitted inhibition curve with a large enough effect in the signal ratio, with a control signal flat, not every such curve was filed as active; the % refers to the signal ratio;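 note: cells stimulated with 9-cis-retinoic acid as agonist; % is set by controls: 0 for no effect and ±100 for the full control effect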); details: HEK293T RXRa-UAS-bla, beta-lactamase ratio, antagonist mode
Summary of the method: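 Beta-lactamase reporter inhibition, read as CCF4 fluorescence ratio (ex 405, em 460/530 nm) after 2 h at RT. HEK293T UAS-bla cells, 2500/well, were stimulated with 9-cis-RA at 500 or 100 nM final alongside test compound for 18 h at 37 C.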

C=CCOCC1CO1 (stereo not drawn)
inactive: Potency [1] > 92 µM | Potency [2] | Potency [3] | Potency [4] | Potency [5] | Potency [6] | Potency [7] | Potency [8] | Potency [9] | Potency [10] | Potency [11] | Potency [12] | Potency [13] | Potency [14] | Potency [15] | outcome [16]

CCC(Cl)[N+](=O)[O-] (stereo not drawn)
inactive: Potency [1] > 92 µM | Potency [2] | Potency [4] | Potency [5] | Potency [17] | Potency [6] | Potency [8] | Potency [11] | Potency [12] | Potency [13] | Potency [18] | Potency [14] | outcome [19] | max response [20] -10.3% | Potency [15] | outcome [16]

CCCCCCCCCCCCCl
inactive: Potency [1] > 92 µM | Potency [2] | Potency [3] | Potency [4] | Potency [5] | Potency [17] | Potency [6] | Potency [7] | Potency [8] | Potency [9] | Potency [10] | Potency [11] | Potency [12] | Potency [13] | Potency [18] | Potency [14] | outcome [19] | Potency [15] | outcome [16]

C=CC(=O)OCC(C)C
inactive: Potency [1] > 92 µM | Potency [2] | Potency [5] | Potency [17] | Potency [6] | Potency [8] | Potency [9] | Potency [10] | Potency [11] | Potency [12] | Potency [13] | Potency [18] | Potency [14] | outcome [19] | max response [20] 5.4% | outcome [16]

CCCBr
inactive: Potency [1] > 92 µM | Potency [2] | Potency [3] | Potency [4] | Potency [5] | Potency [17] | Potency [6] | Potency [7] | Potency [8] | Potency [9] | Potency [10] | Potency [11] | Potency [12] | Potency [18] | Potency [14] | outcome [19] | max response [20] 1.56% | Potency [15] | outcome [16]

Nc1ccc(Cc2ccc(N)cc2)cc1
inactive: Potency [1] > 92 µM | Potency [2] | Potency [3] | Potency [17] | Potency [6] | Potency [7] | Potency [9] | Potency [11] | Potency [13] | Potency [14] | outcome [19] | Potency [15] | outcome [16]

Nc1cccc2ccccc12
inactive: Potency [1] > 92 µM | Potency [2] | Potency [3] | Potency [4] | Potency [17] | Potency [12] | Potency [13] | Potency [18] | Potency [14] | max response [20] -9%

Nn1cnnc1
inactive: Potency [1] > 92 µM | Potency [2] | Potency [3] | Potency [4] | Potency [17] | Potency [6] | Potency [7] | Potency [8] | Potency [9] | Potency [10] | Potency [11] | Potency [12] | Potency [13] | Potency [18] | Potency [14] | outcome [19] | max response [20] 24.4% | Potency [15] | outcome [16]

CC(=O)[O-].CC(=O)[O-].CC(=O)[O-].[Cr+3]
inactive: Potency [1] > 92 µM | Potency [2] | Potency [4] | Potency [17] | Potency [6] | Potency [7] | Potency [8] | Potency [9] | Potency [10] | Potency [11] | Potency [12] | Potency [14] | outcome [19] | max response [20] 18.8% | Potency [15]

CC(=O)CCC(C)=O
inactive: Potency [1] > 92 µM | Potency [2] | Potency [3] | Potency [4] | Potency [5] | Potency [17] | Potency [7] | Potency [9] | Potency [10] | Potency [11] | Potency [12] | Potency [13] | Potency [18] | Potency [14] | outcome [19] | max response [20] 0.643% | Potency [15] | outcome [16]

Cc1ccccc1[N+](=O)[O-]
inactive: Potency [1] > 92 µM | Potency [2] | Potency [3] | Potency [4] | Potency [5] | Potency [17] | Potency [6] | Potency [7] | Potency [9] | Potency [10] | Potency [11] | Potency [12] | Potency [13] | Potency [18] | Potency [14] | outcome [19] | max response [20] 10.9% | Potency [15] | outcome [16]

CC(C#N)CCC#N (stereo not drawn)
inactive: Potency [1] > 92 µM | Potency [2] | Potency [3] | Potency [4] | Potency [5] | Potency [17] | Potency [6] | Potency [7] | Potency [9] | Potency [10] | Potency [11] | Potency [13] | Potency [18] | Potency [14] | outcome [19] | max response [20] -1.63% | Potency [15] | outcome [16]

CCN(CC)CCO
inactive: Potency [1] > 92 µM | Potency [2] | Potency [3] | Potency [4] | Potency [5] | Potency [17] | Potency [7] | Potency [8] | Potency [10] | Potency [13] | Potency [18] | Potency [14] | outcome [19] | Potency [15] | outcome [16]

CCOC(=O)CC(SP(=O)(OC)OC)C(=O)OCC (stereo not drawn)
inactive: Potency [1] > 92 µM | Potency [2] | Potency [3] | Potency [5] | Potency [6] | Potency [8] | Potency [10] | Potency [12] | Potency [13] | Potency [18] | Potency [14] | outcome [19] | max response [20] -24.2% and 2.64% | Potency [15] | outcome [16]

Cc1ccc(N)c(C)c1
inactive: Potency [1] > 92 µM | Potency [2] | Potency [17] | Potency [7] | Potency [8] | Potency [9] | Potency [10] | Potency [11] | Potency [12] | Potency [18] | outcome [19] | outcome [16]

OCCBr
inactive: Potency [1] > 92 µM | Potency [2] | Potency [3] | Potency [4] | Potency [17] | Potency [6] | Potency [7] | Potency [8] | Potency [9] | Potency [10] | Potency [11] | Potency [13] | Potency [18] | Potency [14] | outcome [19] | max response [20] 2.44% | Potency [15] | outcome [16]

CCCCC#N
inactive: Potency [1] > 92 µM | Potency [2] | Potency [3] | Potency [17] | Potency [7] | Potency [8] | Potency [9] | Potency [11] | Potency [12] | Potency [13] | Potency [18] | Potency [14] | max response [20] 11.5% | Potency [15] | outcome [16]
